aSyn yeast inh – rescues yeast growth from alpha-synuclein toxicity | Yeast expressing alpha-synuclein, growth rescue, BacTiter-Glo, 24 h | Potency, µM (series often up to 46.1 µM), hits mostly activators | 370,000 compounds, 0.14% hits | AID 652106; also: nearly all actives have a fitted effect of over 65% in size
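Galactose-induced alpha-syn yeast (OD600=0.02, raffinose-pregrown) + pinned cpd, 24 hr, 30 deg C; growth by BacTiter-Glo luminescence. Growth restoration scores as activation.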
Abeta rescue – compounds reversing amyloid beta toxicity in yeast; yeast expressing A-beta42, growth rescue, OD600, 48 h; response scale: 0% DMSO, 100% iron-clioquinol control; Potency, µM (doses to about 46.1 µM), usual class: activators; 410,000 compounds, 0.063% hits; AID 1347071; also: nearly all actives have a fitted effect of over 55% in size
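Yeast growth medium received pinned compounds, then yeast cells expressing toxic A-beta were added; plates incubated at 30 C for 48 hr. Growth read as absorbance at 600 nm, normalized to DMSO and equimolar FeCl3 plus clioquinol controls.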
TDP-43 yeast inh – rescues yeast growth from TDP-43 toxicity. TDP-43 expressing yeast growth rescue, BacTiter-Glo, 24 h. Potency, µM (top dose mostly 46.1 µM), actives largely listed as activators. 410,000 compounds, 1.8% hits; also: nearly all actives have a fitted effect of over 50% in size
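Galactose-induced TDP-43 yeast, OD600=0.02, compound pinned; 24 hr, 30 deg C; BacTiter-Glo luminescence for growth. Inhibitors of TDP-43 toxicity read as activators.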
FUS suppressor – rescues growth of FUS-expressing yeast | 390,000 compounds, 0.24% hits | Potency, µM (titrated, usually from 76.6 µM), most hits filed as activators | AID 1347120 | S. cerevisiae FUS-expressing, growth rescue, OD600, 24 h; also: nearly all actives have a fitted effect of over 55% in size
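S. cerevisiae expressing FUS from galactose induction served as the toxicity model. Growth after 24hr at 30C, read as absorbance at 600 nm, indicates suppression of toxicity; compounds dosed at several concentrations.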
Each line names hits and unclear results; the compound was inactive in the other large screens. The list is not random: actives were taken first. Their share in the collection is about 2.1%. Calls follow the shape of the dose curve; as a rule, active = well fitted curve in the direction sought with a large enough effect; inconclusive = small, poorly fitted or top-dose-only effect, or another doubt; inactive = no such curve, though single readings can be large; an effect the other way counts as inactive or inconclusive.

CC1(C(=O)N2CCN(c3ccc([N+](=O)[O-])cc3)CC2)CC1(Cl)Cl (stereo unspecified)	TDP-43 yeast inh 11.2µM
O=C(Nc1nc(-c2ccccn2)cs1)c1ccc(Cl)s1	TDP-43 yeast inh inconclusive
CC1CC(C)CN(c2nc(N(C)c3ccccc3)nc(N)c2[N+](=O)[O-])C1 (stereo unspecified)	TDP-43 yeast inh 17.8µM
CCOc1ccc(-n2cc(-c3ccccc3)c3c(NC4CCCC4)ncnc32)cc1	TDP-43 yeast inh inconclusive (no result: aSyn yeast inh)
CN(Cc1ccccc1)C(=O)COC(=O)c1ccc2ccccc2n1	none
COC(=O)c1scc(-c2ccc(C)cc2)c1S(=O)(=O)N1CCN(c2ccc(F)cc2)CC1	TDP-43 yeast inh inconclusive (no result: aSyn yeast inh)
COc1ccc(NC(=O)NCCCN2CCCC2=O)c(OC)c1	TDP-43 yeast inh 0.001µM (no result: aSyn yeast inh)
O=c1c2ccc(Cl)cc2[nH]c(=S)n1Cc1cccnc1	none (no result: FUS suppressor)
Cc1ccc(S(=O)(=O)N2CCOC23CCN(C(=O)c2ccccc2Br)CC3)cc1	TDP-43 yeast inh 15.8µM (no result: Abeta rescue)
Cn1c(N)c(C(=O)COC(=O)C2CCC(C(C)(C)C)CC2)c(=O)n(C)c1=O (stereo unspecified)	TDP-43 yeast inh 35µM
Clc1ccc(C(c2ccccc2)c2c[nH]c3ccccc23)s1 (stereo unspecified)	TDP-43 yeast inh 20µM
Cn1ccc2c(-c3ccc(C(=O)O)cc3)cc3c(c21)C1CCC3O1 (stereo unspecified)	TDP-43 yeast inh 22.4µM
Oc1ccccc1C1N=C(c2ccccc2)NC(c2ccccc2)=N1	none
C/C(=N\Nc1ccc2nncn2n1)c1ccco1	none
Cc1nc([N+](=O)[O-])c(Br)n1Cc1ccc(Cl)c(Cl)c1	TDP-43 yeast inh 14µM
c1ccc(N2CCN(c3nc4ccccc4n4cnnc34)CC2)cc1	TDP-43 yeast inh 35µM
CC(C)[C@H]1COCCS(=O)(=O)N1Cc1cccc(Cl)c1	TDP-43 yeast inh 35µM
NNC(=O)C1CCN(S(=O)(=O)c2ccc(Cl)cc2)CC1	none
Cc1cc(C)nc(SCC(=O)Oc2ccc3oc(=O)cc(C)c3c2)n1	none
CC1CCN(C(=O)C2CCN(S(=O)(=O)c3cc(Cl)ccc3Cl)CC2)CC1	Abeta rescue inconclusive, TDP-43 yeast inh 13µM
O=C(CCl)N1c2ccccc2Sc2ccc3ccccc3c21	TDP-43 yeast inh 5µM
NC(=S)Nc1cccc2cc3ccccc3cc12	TDP-43 yeast inh inconclusive
COc1ccc(OCC(=O)NCc2ccc3c(c2)CCN3C(=O)c2ccccc2)cc1	TDP-43 yeast inh 25.1µM (no result: aSyn yeast inh)
CC(C)C1C(=O)N(Cc2cn(CCC3OCCO3)nn2)CCS(=O)(=O)N1Cc1ccc(-c2ccc(F)cc2Cl)cc1 (stereo unspecified)	aSyn yeast inh inconclusive, TDP-43 yeast inh 22µM, FUS suppressor inconclusive
COc1ccc(CNC(=O)Cc2c(C)c3c(O)cc(C)cc3oc2=O)cc1	none (no result: aSyn yeast inh)
Cc1ccc(NC(=O)Cn2ncc3ccccc32)c(Cl)c1	none
Cc1noc(C)c1C(=O)N1CCC1(C)C(=O)NS(=O)(=O)c1ccc(Br)cc1 (stereo unspecified)	none
CCn1nc(C)c2c(-c3ccccc3)cc(=O)n(C(C)C(=O)NCc3ccccc3OC)c21 (stereo unspecified)	TDP-43 yeast inh 10µM, FUS suppressor inconclusive (no result: aSyn yeast inh)
CC(=O)/C=C\c1ccc(OC(=O)c2cccnc2)cc1	TDP-43 yeast inh 20µM
COc1ccc([N+](=O)[O-])cc1NC(=O)CC(C)c1ccccc1 (stereo unspecified)	Abeta rescue inconclusive, TDP-43 yeast inh 15.8µM
CCN(CC)c1ccc(C(=O)OCC(=O)NC2CCCCC2C)cc1 (stereo unspecified)	none
O=C1CCC[C@@H]2Cc3[nH]c4c(Cl)ccc(Cl)c4c3[C@@H]3CCN1[C@H]23	TDP-43 yeast inh 28µM
COc1cc(C(=O)Nc2ccccc2-c2nc(-c3ccc(C)cc3)no2)cc(OC)c1OC	none (no result: aSyn yeast inh)
CC(C)(O)c1[nH]c2ccc(C(F)(F)F)cc2c1C(C)(C)O	Abeta rescue inconclusive, TDP-43 yeast inh 14.1µM
O=C1c2ccccc2N2C(=O)c3ccccc3[C@H]2N1c1ccccc1	TDP-43 yeast inh 20µM
Cc1cccc(/C=N/n2c(COc3ccccc3)n[nH]c2=S)c1	none
CCOc1cc(CNC(=O)CN2CCSc3ccccc32)cc(OCC)c1OCC	none
COc1ccc(CCNC(=O)c2ccc3c(Cl)c4c(nc3c2)CCCC4)c(OC)c1	TDP-43 yeast inh 35µM (no result: aSyn yeast inh)
CCCC(=O)NCCc1c2n(c3ccc(OC)cc13)CCCc1ccccc1-2	none (no result: Abeta rescue, TDP-43 yeast inh, FUS suppressor)
Cc1ccc(S(=O)(=O)c2c(C)cc(C)nc2Cl)c(C)c1	TDP-43 yeast inh inconclusive
CC(=O)c1ccc(N2CCN(C(=O)C3(S(=O)(=O)c4ccc(Cl)cc4)CC3)CC2)cc1	none
CCN(CC)C(=O)Cn1c(=O)cc(C)c2c(C)nn(-c3ccc(C)cc3)c21	none (no result: aSyn yeast inh)
O=C(Nc1ccc(F)cc1)c1ccc(CSc2ccccc2)o1	TDP-43 yeast inh 16µM
CCc1ccccc1Nc1nc2ccccc2[nH]1	none
CN(C)c1ccc(C2C=C(c3ccc(Cl)cc3OC(F)F)Nc3ncnn32)cc1 (stereo unspecified)	FUS suppressor inconclusive
O=C(NCc1nc2ccccc2[nH]1)C1=C[C@@H](C2CCCCC2)C[C@@H](OCc2ccc(CO)cc2)O1	FUS suppressor 32µM
Cc1cccc(-c2nc(CCNC(=O)Cc3ccc(F)cc3)cs2)c1	none (no result: aSyn yeast inh)
COc1ccc(-c2ccc(CN3C(C(C)C)C(=O)N(Cc4cn(CC5CCCCC5)nn4)CCS3(=O)=O)cc2)cc1OC (stereo unspecified)	FUS suppressor 25µM
O=C(NC(=S)NCc1ccccc1)c1cccs1	Abeta rescue inconclusive, TDP-43 yeast inh 13µM
NC1(c2ccc(-c3nc4ccn5c(=O)[nH]nc5c4cc3-c3ccccc3)cc2)CCC1	none (no result: Abeta rescue, TDP-43 yeast inh, FUS suppressor)
COc1cc(C2Oc3ccccc3C=C2[N+](=O)[O-])cc(OC)c1OC (stereo unspecified)	aSyn yeast inh inconclusive, TDP-43 yeast inh 5.01µM
O=C(NN=Cc1cc(Cl)ccc1[N+](=O)[O-])c1ccco1	none (no result: FUS suppressor)
CCOC(=O)c1cccc(OS(=O)(=O)Cc2ccccc2)c1	TDP-43 yeast inh inconclusive
Cc1c(C=O)c2ccccn2c1C(=O)c1ccc(F)cc1	aSyn yeast inh 16µM
Cc1nc([N+](=O)[O-])c(Br)n1CC(=O)c1ccc(Cl)cc1	TDP-43 yeast inh 13µM
COC(=O)CCCC(=O)Nc1ccc(Cl)c(Cl)c1	TDP-43 yeast inh 10µM
COC(=O)c1ccc(OC(=O)CS(=O)c2ccccc2[N+](=O)[O-])cc1 (stereo unspecified)	TDP-43 yeast inh 12.6µM
CC1(C)N=C(SCC(=O)Nc2ccc(Cl)cc2Cl)C(c2ccccc2)=N1	none
O=C(CN1C(=O)CC(c2ccccc2)=Nc2ccccc21)Nc1ccc(Br)cc1	none (no result: aSyn yeast inh)
CC(=O)C1=CCC(c2ccccc2Cl)N(S(=O)(=O)c2ccc(C)cc2)C1 (stereo unspecified)	TDP-43 yeast inh 20µM, FUS suppressor inconclusive
O=C(Nc1ccc2c(c1)OCCO2)C(C1CC1)n1c(=O)c(-c2ccco2)nc2ccccc21 (stereo unspecified)	TDP-43 yeast inh inconclusive
CCNC(=O)C1=C(O)c2sccc2N(C)S1(=O)=O	TDP-43 yeast inh 8.9µM
Cc1cc(NC(=O)CSc2nnc(-c3ccco3)n2C)no1	none
CC(C)(C)c1ccc(/C=C(\C#N)C(=O)NC2CC2)cc1	TDP-43 yeast inh 35µM

Source: PubChem BioAssay
